According to the supplement of paper PMC6089552:
In all, about 3,200 compounds went through this assay and about 300 (9.4%) showed activity. What follows is part of a selection rich in actives, with near analogues and random picks from the rest. A number with no mark means an inactive call.

Tested on: A673/TR/shEF
Experiment: cell viability (LOESS-normalised, relative to median of negative controls) (log2 ratio); higher = more viable cells (less compound effect), active = hit call of the paper (over 3 MAD below the median)
Details: treatment time: 72 h
Summary of the method: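 Viability of A673/TR/shEF Ewing sarcoma cells was determined by CellTiter-Glo luminescence. The cells, at 1,500 per well in 384-well plates, were grown with or without doxycycline from 24 h before compound addition to switch on EWS-FLI1 shRNA knockdown, then exposed for three days to library compounds at two or more concentrations or to DMSO controls. Signals were LOESS-corrected plate by plate, normalised to the negative-control median and log2-transformed.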

[1] = 0.103 µM, library screen: screen3, EWS-FLI1 expression: high (no doxycycline)
[2] = 0.103 µM, library screen: screen3, EWS-FLI1 expression: low (doxycycline-induced shRNA knockdown)
[3] = 0.25 µM, library screen: screen1, EWS-FLI1 expression: high (no doxycycline)
[4] = 0.25 µM, library screen: screen1, EWS-FLI1 expression: low (doxycycline-induced shRNA knockdown)
[5] = 0.25 µM, library screen: screen2, EWS-FLI1 expression: high (no doxycycline)
[6] = 0.25 µM, library screen: screen2, EWS-FLI1 expression: low (doxycycline-induced shRNA knockdown)
[7] = 0.308 µM, library screen: screen3, EWS-FLI1 expression: high (no doxycycline)
[8] = 0.308 µM, library screen: screen3, EWS-FLI1 expression: low (doxycycline-induced shRNA knockdown)
[9] = 0.926 µM, library screen: screen3, EWS-FLI1 expression: high (no doxycycline)
[10] = 0.926 µM, library screen: screen3, EWS-FLI1 expression: low (doxycycline-induced shRNA knockdown)
[11] = 2.5 µM, library screen: screen1, EWS-FLI1 expression: high (no doxycycline)
[12] = 2.5 µM, library screen: screen1, EWS-FLI1 expression: low (doxycycline-induced shRNA knockdown)
[13] = 2.5 µM, library screen: screen2, EWS-FLI1 expression: high (no doxycycline)
[14] = 2.5 µM, library screen: screen2, EWS-FLI1 expression: low (doxycycline-induced shRNA knockdown)
[15] = 2.8 µM, library screen: screen3, EWS-FLI1 expression: high (no doxycycline)
[16] = 2.8 µM, library screen: screen3, EWS-FLI1 expression: low (doxycycline-induced shRNA knockdown)
[17] = 8.3 µM, library screen: screen3, EWS-FLI1 expression: high (no doxycycline)
[18] = 8.3 µM, library screen: screen3, EWS-FLI1 expression: low (doxycycline-induced shRNA knockdown)
[19] = 25 µM, library screen: screen3, EWS-FLI1 expression: high (no doxycycline)
[20] = 25 µM, library screen: screen3, EWS-FLI1 expression: low (doxycycline-induced shRNA knockdown)

NC(=O)c1ncn([C@@H]2O[C@H](CO)[C@@H](O)[C@H]2O)n1
cell viability (log2) [1]: 0.0479 | cell viability (log2) [2]: -0.00301 | cell viability (log2) [3]: 0.0242 | cell viability (log2) [4]: -0.0375 | cell viability (log2) [5]: 0.0942 | cell viability (log2) [6]: 0.138 | cell viability (log2) [7]: 0.00539 | cell viability (log2) [8]: 0.013 | cell viability (log2) [9]: 0.012 | cell viability (log2) [10]: 0.0638 | cell viability (log2) [11]: 0.0898 | cell viability (log2) [12]: -0.0568 | cell viability (log2) [13]: 0.148 | cell viability (log2) [14]: 0.053 | cell viability (log2) [15]: -0.0142 | cell viability (log2) [16]: -0.0276 | cell viability (log2) [17]: 0.0371 | cell viability (log2) [18]: 0.0291 | cell viability (log2) [19]: 0.13 | cell viability (log2) [20]: 0.0392

Nc1ccn([C@@H]2O[C@H](CO)[C@@H](O)[C@@H]2O)c(=O)n1
cell viability (log2) [1]: -0.206 (active) | cell viability (log2) [2]: -0.0158 | cell viability (log2) [3]: 0.0194 | cell viability (log2) [4]: 0.174 | cell viability (log2) [5]: -0.179 (active) | cell viability (log2) [6]: 0.162 | cell viability (log2) [7]: -0.0966 | cell viability (log2) [8]: 0.00929 | cell viability (log2) [9]: -0.377 (active) | cell viability (log2) [10]: -0.00593 | cell viability (log2) [11]: -0.85 (active) | cell viability (log2) [12]: 0.0115 | cell viability (log2) [13]: -1.17 (active) | cell viability (log2) [14]: -0.0511 | cell viability (log2) [15]: -0.966 (active) | cell viability (log2) [16]: -0.023 | cell viability (log2) [17]: -1.5 (active) | cell viability (log2) [18]: -0.184 (active) | cell viability (log2) [19]: -2.24 (active) | cell viability (log2) [20]: -0.544 (active)

NC(=O)c1ncn([C@@H]2O[C@H](CO)[C@@H](O)[C@H]2O)c1O
cell viability (log2) [3]: 0.115 | cell viability (log2) [4]: 0.116 | cell viability (log2) [5]: 0.21 | cell viability (log2) [6]: 0.141 | cell viability (log2) [11]: 0.0737 | cell viability (log2) [12]: 0.176 | cell viability (log2) [13]: 0.0545 | cell viability (log2) [14]: 0.0404

Nc1ccn([C@H]2CC[C@@H](CO)O2)c(=O)n1
cell viability (log2) [1]: 0.122 | cell viability (log2) [2]: 0.0536 | cell viability (log2) [5]: 0.188 | cell viability (log2) [6]: 0.111 | cell viability (log2) [7]: 0.116 | cell viability (log2) [8]: 0.0808 | cell viability (log2) [9]: 0.123 | cell viability (log2) [10]: 0.139 | cell viability (log2) [13]: 0.0418 | cell viability (log2) [14]: 0.107 | cell viability (log2) [15]: 0.148 | cell viability (log2) [16]: 0.0816 | cell viability (log2) [17]: 0.0629 | cell viability (log2) [18]: 0.0663 | cell viability (log2) [19]: 0.132 | cell viability (log2) [20]: 0.176

C[N+](C)(C)CCOP(=O)([O-])OP(=O)(O)OC[C@H]1O[C@@H](n2ccc(N)nc2=O)[C@H](O)[C@@H]1O
cell viability (log2) [5]: 0.0983 | cell viability (log2) [6]: 0.0319 | cell viability (log2) [13]: 0.095 | cell viability (log2) [14]: 0.0926

Nc1ccn([C@@H]2O[C@H](CO)[C@@H](O)[C@H]2O)c(=O)n1
cell viability (log2) [3]: 0.138 | cell viability (log2) [4]: 0.019 | cell viability (log2) [11]: 0.237 | cell viability (log2) [12]: 0.0416

Nc1ncn([C@@H]2O[C@H](CO)[C@@H](O)[C@H]2O)c(=O)n1
cell viability (log2) (0.025 µM, library screen: screen2, EWS-FLI1 expression: high (no doxycycline)): 0.00187 | cell viability (log2) (0.025 µM, library screen: screen2, EWS-FLI1 expression: low (doxycycline-induced shRNA knockdown)): 0.0749 | cell viability (log2) [3]: 0.0677 | cell viability (log2) [4]: 0.0883 | cell viability (log2) [5]: 0.0549 | cell viability (log2) [6]: 0.0892 | cell viability (log2) [11]: 0.046 | cell viability (log2) [12]: 0.161 | cell viability (log2) [13]: 0.0659 | cell viability (log2) [14]: 0.0803 | cell viability (log2) (25 µM, library screen: screen2, EWS-FLI1 expression: high (no doxycycline)): -0.117 (active) | cell viability (log2) (25 µM, library screen: screen2, EWS-FLI1 expression: low (doxycycline-induced shRNA knockdown)): -0.00278

Nc1ncn([C@H]2C[C@H](O)[C@@H](CO)O2)c(=O)n1
cell viability (log2) [1]: -0.0304 | cell viability (log2) [2]: 0.0527 | cell viability (log2) [7]: -0.025 | cell viability (log2) [8]: 0.0562 | cell viability (log2) [9]: -0.0731 | cell viability (log2) [10]: 0.022 | cell viability (log2) [15]: -0.0569 | cell viability (log2) [16]: 0.0493 | cell viability (log2) [17]: -0.0462 | cell viability (log2) [18]: 0.058 | cell viability (log2) [19]: -0.117 | cell viability (log2) [20]: 0.0388

Nc1ccn([C@@H]2O[C@H](CO)[C@@H](O)C2(F)F)c(=O)n1
cell viability (log2) [1]: -1.19 (active) | cell viability (log2) [2]: -0.155 (active) | cell viability (log2) [7]: -1.43 (active) | cell viability (log2) [8]: -0.392 (active) | cell viability (log2) [9]: -1.81 (active) | cell viability (log2) [10]: -0.473 (active) | cell viability (log2) [15]: -1.98 (active) | cell viability (log2) [16]: -0.588 (active) | cell viability (log2) [17]: -2.08 (active) | cell viability (log2) [18]: -0.562 (active) | cell viability (log2) [19]: -2.16 (active) | cell viability (log2) [20]: -0.572 (active)

N=c1ccn2c(n1)O[C@H]1[C@H](O)[C@@H](CO)O[C@H]12
cell viability (log2) [3]: -0.254 (active) | cell viability (log2) [4]: 0.0178 | cell viability (log2) [5]: -0.122 (active) | cell viability (log2) [6]: 0.0732 | cell viability (log2) [11]: -1.03 (active) | cell viability (log2) [12]: -0.19 (active) | cell viability (log2) [13]: -0.641 (active) | cell viability (log2) [14]: 0.0215

Nc1ccn([C@@H]2CS[C@H](CO)O2)c(=O)n1
cell viability (log2) [1]: 0.125 | cell viability (log2) [2]: 0.0191 | cell viability (log2) [7]: 0.0768 | cell viability (log2) [8]: 0.0559 | cell viability (log2) [9]: 0.0245 | cell viability (log2) [10]: 0.0926 | cell viability (log2) [15]: 0.132 | cell viability (log2) [16]: 0.0391 | cell viability (log2) [17]: 0.0536 | cell viability (log2) [18]: 0.0703 | cell viability (log2) [19]: 0.101 | cell viability (log2) [20]: 0.0951

NC(=O)c1ncn([C@@H]2O[C@H](CO)[C@@H](O)[C@H]2O)c1N
cell viability (log2) [1]: 0.135 | cell viability (log2) [2]: 0.0617 | cell viability (log2) [7]: 0.0707 | cell viability (log2) [8]: 0.0876 | cell viability (log2) [9]: 0.088 | cell viability (log2) [10]: 0.0588 | cell viability (log2) [15]: 0.1 | cell viability (log2) [16]: 0.0775 | cell viability (log2) [17]: 0.0463 | cell viability (log2) [18]: 0.126 | cell viability (log2) [19]: 0.13 | cell viability (log2) [20]: 0.087
